Sfp PPTase inh: blocks B. subtilis Sfp PPTase activity. Q9F4F7. Biochemical Sfp PPTase activity, qHTS. Potency, µM, for inactives: largest response in the series, negative = inhibition, usual class: inhibitors. 3.5% of 310,000 active. AID 1490;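 further: the enzyme is Sfp with the accession as filed and its product quenches rhodamine fluorescence; 0% = enzyme reaction without inhibitor and -100% = no enzyme wells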
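Fluorescence-quenching assay with 15 nM Sfp, 5 uM rhodamine-CoA and 12.5 uM BHQ-2-labelled ybbR peptide in pH 7.6 Hepes/MgCl2 buffer. Enzyme was pre-incubated with compound for 15 min at room temperature. Rate was taken from the 30-min fluorescence change (525/598 nm).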
BAZ2B block: inhibitors of human BAZ2B bromodomain | 4.4% of 360,000 active | AID 504333 | Potency, µM (top dose mostly 114 µM), without a hit: top-dose activity change, negative = inhibition, most hits filed as inhibitors | AlphaScreen BAZ2B-H3K14Ac peptide displacement | Q9UIF8; further: on the % scale 0 is the no-effect control and ±100 the full control effect; nearly all actives have a fitted effect of over 60% in size
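AlphaScreen displacement of biotin-H3(5-23)K14Ac peptide (50 nM final) from BAZ2B (50 nM final) in PBS pH 7.4, 0.01% Tween-20; complex preformed 30 min RT, then compounds (top 110 uM) 30 min RT, beads 20 min dark.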
JMJD2A Tudor: JMJD2A Tudor domain (human) inhibition; O75164; AlphaScreen JMJD2A-Tudor / H3K4me3 peptide binding; Potency, µM (doses to about 114 µM), for inactives: top-dose activity change, negative = inhibition, actives largely listed as inhibitors; 4.4% of 390,000 active; AID 504339; further: on the % scale 0 is the no-effect control and ±100 the full control effect; nearly all actives have a fitted effect of over 50% in size
L3MBTL1 block: blocks human L3MBTL1. Q9Y468. AlphaScreen L3MBTL1–H3K9me1 peptide binding. Potency, µM (series often up to 57.1 µM), inactives show at the top dose activity, negative = inhibition, most hits filed as inhibitors. 0.66% of 230,000 active; further: on the % scale 0 is the no-effect control and ±100 the full control effect; nearly all actives have a fitted effect of over 60% in size
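L3MBTL1 50 nM + b-AHA-H3(1-15)K9me1 75 nM, 30 min RT; compound added, 30 min RT; streptavidin donor/Ni-chelate acceptor beads 10 ug/mL each final, 30 min RT dark; AlphaScreen read.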
HP1b chromo inh: HP1-beta chromodomain-methylated histone interaction inhibition; AlphaScreen HP1-beta / biotin-H3K9me3 peptide binding; Potency, µM (highest dose often 114 µM), for the others: top-dose activity change, negative = inhibition, hits mostly inhibitors; 0.56% of 390,000 active; AID 540317; further: nearly all actives have a fitted effect of over 70% in size
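AlphaScreen: HP1-beta (50 nM) preformed 30 min with biotin-H3(1-18)K9me3 peptide (50 nM) in PBS pH 7.4, 0.01% Tween-20. Compound added for 30 min at RT, then streptavidin donor/nickel chelate acceptor beads (10 ug/mL) for 30 min.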
G9a inh: blocks human histone lysine methyltransferase G9a; 8.8% of 350,000 active; G9a H3K9 monomethylation, AlphaScreen, 2 h; Potency, µM (top dose mostly 102 µM), for inactives: at the highest dose activity, negative = inhibition, usual class: inhibitors; Q96KQ7; further: on the % scale 0 is the no-effect control and ±100 the full control effect; nearly all actives have a fitted effect of over 75% in size
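AlphaScreen read-out: biotin-H3K9 peptide (500 nM) methylation by 20 nM enzyme with 20 uM SAM, 2 h at room temperature after 15 min compound preincubation; anti-monomethyl H3K9 antibody plus donor/acceptor beads, 10 min dark.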
Starred values were filed as active, the others as inactive; ? = inconclusive; · = no result shown; [ ] = remark or other dose. The list is not random: actives were taken first. Their share in the collection is about 12%. The call rests on the fitted dose curve; in most records, active means well fitted curve in the direction sought with a large enough effect; inconclusive means small, poorly fitted or top-dose-only effect, or another doubt; inactive means no such curve, though single readings can be large; an effect the other way counts as inactive or inconclusive. Potency means the concentration at half of the fitted maximal effect.

SMILES | Sfp PPTase inh | BAZ2B block | JMJD2A Tudor | L3MBTL1 block | HP1b chromo inh | G9a inh
O=C1NC(=S)NC(=O)C1=Cc1ccc(Br)s1 | 16µM* | 56µM* | 28µM* | -6% | ? | ·
C=CCNc1nnc(Sc2ncccc2[N+](=O)[O-])s1 | -2% | ? | 2% | · | 20% | 3%
CN1C(=O)C(=Cc2ccc(N3CCCCCC3)o2)C(=O)N(C)C1=S | -22% | ? | ? | -8% | -50% | 45µM*
O=C1OC(=O)c2c(Br)c(Br)c(Br)c(Br)c21 | · | ? | ? | -5% | 46% | -24%[0.501 µM]
O=C1NC(=O)C(CCc2ccncc2)(CCc2ccccn2)C(=O)N1c1ccc(Br)cc1 (stereo not drawn) | 5% | 89µM* | -10% | 12% | 37% | 2%[12.7 µM]
NCCc1c[nH]c2ccc(O)cc12 | 27% | · | · | · | · | ·
CN1C(=O)/C(=C\c2ccc(N3CCCCC3)o2)C(=O)NC1=S | -14% | -25% | -21% | -8% | -3% | 32µM*
Cc1ccc(-n2c(C)cc(/C=C3/C(=O)NC(=O)N(C)C3=O)c2C)cc1 | -17% | -5% | -23% | -4% | 58% | ?
NC(N)=NCCC[C@@H](N)C(=O)O | ? | · | · | · | · | 35%[59 µM]
O=c1[nH]c(=S)n(-c2ccccc2)c(O)c1/C=N/N1CCOCC1 | -23% | ? | -15% | -6% | -1% | ?
Cc1ccc(OP2(=O)Nc3cc(C)c(C)cc3S2)cc1 (stereo not drawn) | · | · | 1.3µM* | · | -7%[57 µM] | ·
CC(=O)OC[C@H](N)C(=O)c1ccccc1 | -1% | · | · | · | · | ?
Cc1ccc(N2C(=O)NC(=O)/C(=C/c3ccc(-c4ccc(C(=O)O)c(Cl)c4)o3)C2=O)cc1 | 32µM* | ? | -20% | · | 24% | 10µM*
O=c1n(Cl)c(=O)n(Cl)c(=O)n1Cl | -5% | · | · | · | · | 13µM*
CN(C)CCN(C)CCc1ccc(Cl)c(Cl)c1 | 16% | · | · | · | · | -2%[59 µM]
CCN1CCN(C(=O)Cc2c(C)n(C(=O)c3ccc(Cl)cc3)c3ccc(OC)cc23)CC1 | -12% | 71µM* | -35% | -10% | 28% | 50µM*
CCC/C=C/C=C/C(=O)OC1/C(=C/C(=O)OC)CC2CC(C(C)O)OC(=O)CC(O)CC3CC(OC(C)=O)C(C)(C)C(O)(CC4C/C(=C/C(=O)OC)CC(/C=C\C(C)(C)C1(O)O2)O4)O3 (stereo not drawn) | 10% | · | · | · | · | -8%[12.7 µM]
CC(=O)OCC(N)C(=O)c1ccccc1 (stereo not drawn) | -11% | · | · | · | · | ?
COc1ccc(NC(c2ccccc2)P(=O)(Oc2ccccc2)Oc2ccccc2)cc1 (stereo not drawn) | 5% | 25µM* | ? | -24% | 2% | 25µM*
O=C1NC(=O)C(=Cc2ccc(-c3ccc(Cl)cc3)o2)C(=O)N1 | 20µM* | ? | ? | 12% | 14% | 6.3µM*
CN(C(=O)Cc1ccc(Cl)c(Cl)c1)[C@H](CN1CCCC1)c1cccc(N=C=S)c1 | 50µM* | · | · | · | · | ·
CCC(C)(C)NC(=O)C(NS(=O)(=O)c1cccs1)c1ccccc1 (stereo not drawn) | 8% | 5% | -5% | · | 28% | -9%
CCCCCCCCCC(CC)c1ccc(S(=O)(=O)O)cc1 (stereo not drawn) | 18% | · | · | · | · | 11%[59 µM]
CCOc1ccc(C(=O)Nc2ccc3nc(SCCOc4ccccc4)sc3c2)cc1 | · | ? | -1% | · | 35% | 2%[59 µM]
COc1ccccc1N1C(=O)NC(=O)/C(=C/c2ccc3c(c2)Cc2ccccc2-3)C1=O | 50µM* | 50µM* | 79µM* | 6% | 60% | ?
